Marburg entry inh: inhibitors of Marburg virus binding or cell entry; Marburg virus pseudotyped entry inhibition, cell reporter; Potency, µM (doses to about 37.8 µM), without a hit: at the highest dose activity change, negative = inhibition, usual class: inhibitors; 300,000 tested, 1.8% active; AID 540276; calls by dose curve; tested in HEK293 cells; further: potency means the concentration at half of the fitted maximal effect; on the % scale 0 is the no-effect control and ±100 the full control effect
HCV inh: HCV inhibition; Potency, µM (series often up to 41.8 µM), for inactives: at the top dose activity change, negative = inhibition, actives largely listed as inhibitors; Huh7.5.1 HCVcc-Cre infection, luciferase reporter, 44 h; AID 651820; 340,000 tested, 3.4% active; active means well fitted inhibition curve with a large enough effect; inconclusive means small, poorly fitted or top-dose-only effect, or another doubt; inactive means no such curve, though single readings can be large or run the other way; further: potency means the concentration at half of the fitted maximal effect; on the % scale 0 is the no-effect control and ±100 the full control effect
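HCVcc-Cre virus at an moi near 0.5 was added right after compound to cells cultured 4 h from seeding (1,000 cells/well). Luciferase activity was determined 44 h later, 15 min after substrate addition at RT.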
FMDV inh: blocks foot and mouth disease virus | FMDV antiviral cell-based qHTS | Potency, µM (top dose mostly 57.9 µM), without a hit: at the top dose activity change, negative = inhibition, actives largely listed as inhibitors | 410,000 tested, 1.2% active; calls by dose curve; tested in HEK293T cells; further: read-out not given here; potency means the concentration at half of the fitted maximal effect; on the % scale 0 is the no-effect control and ±100 the full control effect; nearly all actives have a fitted effect of over 45% in size
Lassa entry inh: Lassa virus entry inhibition | 300,000 tested, 1.2% active | Lassa virus pseudotype entry inhibition, cell reporter | AID 540256 | Potency, µM (series often up to 37.9 µM), for the others: at the top dose activity change, negative = inhibition, actives largely listed as inhibitors; calls by dose curve; tested in HEK293 cells; further: potency means the concentration at half of the fitted maximal effect; on the % scale 0 is the no-effect control and ±100 the full control effect; nearly all actives have a fitted effect of over 50% in size
SARS PLpro yeast: inhibitors of SARS-CoV papain-like protease in yeast | S. cerevisiae expressing SARS-CoV PLpro, growth rescue | Potency, µM (highest dose often 32.9 µM), for the others: top-dose activity, positive = growth rescue, most hits filed as activators | 330,000 tested, 0.19% active | AID 485353; calls by dose curve; further: potency means the concentration at half of the fitted maximal effect; 0% is about no effect; nearly all actives have a fitted effect of over 55% in size
HCMV antiviral: blocks human cytomegalovirus replication; activity change, negative = inhibition, % at 57.5 µM; AID 1259415; 410,000 tested, 4.5% active; HFF cells, HCMV-luciferase reporter, 72 h; hits give low values; in the data active means activity change below about -60%; inconclusive means no clear call, values can overlap the other calls; inactive means above about -39%; further: on the % scale 0 is the no-effect control and ±100 the full control effect
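Screen run at 2 compound doses on HFFs infected with reporter HCMV, MOI 1 PFU/cell. Luciferase activity from cell lysates at 72 h post infection gave inhibition relative to buffer-only and Salinomycin wells.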
An asterisk follows results filed as active; ? = inconclusive; . = no result given; [ ] = remark or other dose. Compounds with a hit are over-represented: about 8% of the library has one in this group of screens.

SMILES	Marburg entry inh	HCV inh	FMDV inh	Lassa entry inh	SARS PLpro yeast	HCMV antiviral
O=c1c2ccccc2nc(/C=C/c2ccc(O)cc2)n1-c1ccc(O)cc1	.	?	-19%	.	-2%	-19
O=c1cc(-c2cccc(F)c2)[nH]c2ccccc12	?	4%[8.37 µM]	-9%	?	2%	-77*
COCCCNC(=O)CSC1=Nc2ccccc2C2=NC(c3ccccc3)C(=O)N12 (stereo unspecified)	3%	16%	19%	7%	1%	-64*
N#Cc1ccc(-c2cccnc2)nc1SCc1ccc(Cl)cc1Cl	?	-29%	?	2%	-5%	-21
ClC1CCCC(Cl)C1Cn1nnc(N2CCCC2)n1 (stereo unspecified)	24%[46.1 µM]	.	.	.	.	.
COc1ccc(C(=O)N=c2sc3c(C)ccc(OC)c3n2C)cc1OC	.	16µM*	44%	.	1%	83
CCOC(=O)c1ccc(NC(=O)c2nc(SC(C)C)ncc2Cl)cc1	16%[46.1 µM]	.	2%	?	.	-11
COc1ccc(-c2sc3ccc(N4CCOCC4)cc3c2C#CCCO)cc1	.	4µM*	?	.	0%	37
CCOC(=O)c1ccc(NS(=O)(=O)c2cc(Br)cc3c2N(C(C)=O)C(C)C3)cc1 (stereo unspecified)	-19%[46.1 µM]	.	25%	-9%[46.1 µM]	.	-29
S=C(NNc1ccnc2cc(Cl)ccc12)Nc1ccccc1Cl	?	?	?	?	-21%	-24
COc1ccc(NC(=O)N2CCNC(=O)C2CC(=O)Nc2ccc(F)cc2)cc1 (stereo unspecified)	9%	38%	-24%	9%	2%	2
Cc1nc2c3ccccc3nc(NNC(=O)CCC(=O)N3CCN(c4cccc(C(F)(F)F)c4)CC3)n2n1	?	.	?	10%[46.1 µM]	.	-17
COc1ccc([C@H]2Cc3cc(O)cc(O)c3C(=O)O2)cc1O	.	13%	-3%	.	1%	-102*
c1ccc(CN2CCN(Cc3c[nH]c4ccccc34)CC2)cc1	?	-9%	-12%	-6%	-1%	-14
CSC1SCC2C(=O)N(C)C(C(C)C)C(=O)OCC(NC(=O)c3cnc4ccccc4n3)C(=O)NC(C)C(=O)N(C)C1C(=O)N(C)C(C(C)C)C(=O)OCC(NC(=O)c1cnc3ccccc3n1)C(=O)NC(C)C(=O)N2C (stereo unspecified)	?	?	0%	?	.	-99*
CC(=O)Nc1ccc(NC(=O)C(c2ccccc2)N2Cc3ccccc3C2=O)cc1 (stereo unspecified)	.	.	?	-3%[46.1 µM]	.	4
COc1ccc(CCn2c(C)cc(C(=O)CN3C(=O)C(=O)N(C4CCCC4)C3=O)c2C)cc1OC	?	10µM*	-8%	-16%	4%	-28
Cc1ccc2c(c1)nc(SCC(O)c1ccc(Br)cc1)n2C (stereo unspecified)	3%[46.1 µM]	.	-9%	-12%[46.1 µM]	.	?
COc1cc(C(=O)NC2CCN(C)CC2)ccc1Nc1ncc2c(n1)N(C1CCCCC1)CCC(=O)N2C	.	1.8µM*	31%	.	.	?
Cc1cccc2c(=O)cc(CSc3ccccc3NC(=O)c3cccc(Cl)c3)[nH]c12	.	.	-15%	-17%[46.1 µM]	.	25
CCCc1nc(NCc2ccccn2)c2nnn(Cc3ccccc3F)c2n1	3%	?	25µM*	2%	-22%	-33
CCC(C(=O)NCCN1CCOCC1)n1nc(C)n2c(cc3sccc32)c1=O (stereo unspecified)	.	-2%	-17%	.	-2%	-30
Cc1csc(NC(=O)CSc2nc(=O)n(CCN(C)C)c3c2CCCC3)n1	-25%	9%	2%	-11%[46.1 µM]	-4%	-9
COc1ccc(NC(=O)/C=C/c2cccc(C(F)(F)F)c2)cn1	?	11µM*	?	?	-42%	-32
Cc1oc(-c2ccccc2F)nc1CS(=O)CC(=O)NC(C)C (stereo unspecified)	?	.	15%	9%[46.1 µM]	.	9
SMILES	Marburg entry inh	HCV inh	FMDV inh	Lassa entry inh	SARS PLpro yeast	HCMV antiviral
Cc1cccc(NC(=O)c2sc3nc4c(cc3c2N)CCCCCC4)c1C	?	.	-25%	-28%[46.1 µM]	.	-82*
COc1cc(C2CC(=O)Oc3cc(C)cc(C)c32)cc(OC)c1OC (stereo unspecified)	.	2%	-5%	.	-6%	-7
O=C(COc1ccc(Br)cc1)N(Cc1nnc(-c2ccccc2Cl)o1)C1CC1	.	.	19%	.	.	-20
Fc1cccc(Nc2c3c(nc4ccccc24)CCC3)c1	-2%[46.1 µM]	-20%	-14%	?	-1%	-25
Clc1nc(-c2cccnc2)nc2scc(-c3ccccc3)c12	-3%	?	14%	-1%	-48%	?
CC(C)Oc1cccc(NC(=O)c2cnccc2C(F)(F)F)c1	.	-2%	11%	.	-1%	28
COC(=O)N1C(C=Cc2ccc3c(c2)OCO3)=Cc2ccccc2C1CC(C)=O (stereo unspecified)	-12%[14.2 µM]	.	.	?	.	.
S=C1SCN(Cc2cccnc2)CN1Cc1ccccc1	?	?	-15%	0%	-9%	-94*
CCc1nc2cc(C(=O)N(C)CC3COCCO3)cc(NC(=O)c3ccccc3OC)c2n1C (stereo unspecified)	.	.	-6%	.	.	.
CCOC(=O)c1ccc2[nH]c(-c3ccc(S(=O)(=O)F)cc3)cc(=O)c2c1	.	-4%	-8%	.	1%	57
Clc1ccc(C(c2ccccc2)N2CCNCC2)cc1 (stereo unspecified)	?	11µM*	-4%	-13%	5%	45
Cc1cc(C)nc(SCc2nnc(SCC(=O)Nc3ccc(C)c(C)c3)n2Cc2ccco2)n1	?	25µM*	-1%	?	2%	33
Cc1cc(C)nc(/N=C(\N)Nc2ccc(-c3ccccc3)cc2)n1	?	11µM*	?	?	0%	?
COC(=O)C1=C(c2ccc(-c3ccccc3)c(F)c2)C[C@@H]2CC[C@H]1N2C(=O)NCCNC(C)=O	.	-9%	-26%	.	1%	-19
COc1ccc(C2C(C(=O)/C=C/c3ccco3)=C(O)C(=O)N2CCN2CCOCC2)cc1 (stereo unspecified)	?	11µM*	-1%	2%	10%	11
N=c1sc2c(n1Cc1ccccc1)CCCC2	?	1%	.	7%	-4%	-35
Cn1nc(C(C)(C)C)cc1C(=O)N1CCCCC1c1cc(C(=O)NCc2ccccc2)no1 (stereo unspecified)	.	.	?	.	.	-31
O[C@@H]1[C@@H](O)C=C2CCN3Cc4cc5c(cc4[C@H]1C23)OCO5 (stereo partly specified)	.	3.2µM*	?	.	.	-98*
COc1ccc(COC(=O)NN=C2C[C@@H](O)[C@@H](O)[C@@H]3[C@H]4C(=O)N(c5ccc(F)cc5F)C(=O)[C@@H]4CC[C@H]23)cc1	?	.	.	2.8µM*	.	.
